Assay outcomes from PubChem BioAssay.
Sfp inh – inhibitors of Bacillus subtilis Sfp phosphopantetheinyl transferase | Q9F4F7 | Biochemical Sfp PPTase activity, qHTS | Potency, µM, inactives show largest response in the series, negative = inhibition, usual class: inhibitors | hit rate 3.5% among 310,000;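 further: the enzyme is Sfp with the accession as filed and its product quenches rhodamine fluorescence; 0% = enzyme reaction without inhibitor and -100% = no enzyme wells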
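Reaction rates are the 30-min fluorescence difference (ex 525, em 598 nm) in wells containing 15 nM Sfp, 5 uM rhodamine-CoA and 12.5 uM BHQ-2-YbbR at pH 7.6 with 10 mM MgCl2.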
HP1b binding inh – inhibitors of HP1-beta chromodomain binding to methylated histone tails. P83916. AlphaScreen HP1-beta / biotin-H3K9me3 peptide binding. Potency, µM (top dose mostly 114 µM), for inactives: at the highest dose activity change, negative = inhibition, most hits filed as inhibitors. hit rate 0.56% among 390,000. AID 540317; further: nearly all actives have a fitted effect of over 70% in size
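HP1-beta protein (50 nM final) preincubated 30 min at room temperature with biotinylated H3(1-18)K9me3 peptide (50 nM) in PBS pH 7.4, 0.01% Tween-20, then compound added for 30 min. AlphaScreen streptavidin donor/nickel chelate acceptor beads (10 ug/mL final), 30 min dark, luminescence read.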
BAZ2B inh – blocks human BAZ2B | Q9UIF8 | AlphaScreen BAZ2B-H3K14Ac peptide displacement | Potency, µM (titrated, usually from 114 µM), for the others: at the highest dose activity change, negative = inhibition, actives largely listed as inhibitors | hit rate 4.4% among 360,000 | AID 504333; further: on the % scale 0 is the no-effect control and ±100 the full control effect; nearly all actives have a fitted effect of over 60% in size
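BAZ2B 50 nM plus b-H3(5-23)K14Ac 50 nM, PBS pH 7.4/0.01% Tween-20, 30 min RT; compound added (max 110 uM), 30 min RT; streptavidin donor/Ni-chelate acceptor beads 10 ug/mL final, 20 min dark; AlphaScreen read.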
PLK1 PBD inh – blocks phosphopeptide binding to human PLK1 polo-box domain | P53350 | Plk1 PBD binding of FITC phosphopeptide, fluorescence polarization | Potency, µM, for the others: max response, negative = inhibition, actives largely listed as inhibitors | hit rate 2.8% among 360,000 | AID 720504; further: series mostly up to about 57 µM; on the % scale 0 is the no-effect control and ±100 the full control effect; nearly all actives have a fitted effect of over 65% in size
JMJD2A Tudor – inhibitors of human JMJD2A Tudor domain; O75164; hit rate 4.4% among 390,000; Potency, µM (series often up to 114 µM), for inactives: top-dose activity change, negative = inhibition, hits mostly inhibitors; AlphaScreen JMJD2A-Tudor / H3K4me3 peptide binding; further: on the % scale 0 is the no-effect control and ±100 the full control effect; nearly all actives have a fitted effect of over 50% in size
Target sequence (O75164 whole entry, looked up, the tested form may be a part): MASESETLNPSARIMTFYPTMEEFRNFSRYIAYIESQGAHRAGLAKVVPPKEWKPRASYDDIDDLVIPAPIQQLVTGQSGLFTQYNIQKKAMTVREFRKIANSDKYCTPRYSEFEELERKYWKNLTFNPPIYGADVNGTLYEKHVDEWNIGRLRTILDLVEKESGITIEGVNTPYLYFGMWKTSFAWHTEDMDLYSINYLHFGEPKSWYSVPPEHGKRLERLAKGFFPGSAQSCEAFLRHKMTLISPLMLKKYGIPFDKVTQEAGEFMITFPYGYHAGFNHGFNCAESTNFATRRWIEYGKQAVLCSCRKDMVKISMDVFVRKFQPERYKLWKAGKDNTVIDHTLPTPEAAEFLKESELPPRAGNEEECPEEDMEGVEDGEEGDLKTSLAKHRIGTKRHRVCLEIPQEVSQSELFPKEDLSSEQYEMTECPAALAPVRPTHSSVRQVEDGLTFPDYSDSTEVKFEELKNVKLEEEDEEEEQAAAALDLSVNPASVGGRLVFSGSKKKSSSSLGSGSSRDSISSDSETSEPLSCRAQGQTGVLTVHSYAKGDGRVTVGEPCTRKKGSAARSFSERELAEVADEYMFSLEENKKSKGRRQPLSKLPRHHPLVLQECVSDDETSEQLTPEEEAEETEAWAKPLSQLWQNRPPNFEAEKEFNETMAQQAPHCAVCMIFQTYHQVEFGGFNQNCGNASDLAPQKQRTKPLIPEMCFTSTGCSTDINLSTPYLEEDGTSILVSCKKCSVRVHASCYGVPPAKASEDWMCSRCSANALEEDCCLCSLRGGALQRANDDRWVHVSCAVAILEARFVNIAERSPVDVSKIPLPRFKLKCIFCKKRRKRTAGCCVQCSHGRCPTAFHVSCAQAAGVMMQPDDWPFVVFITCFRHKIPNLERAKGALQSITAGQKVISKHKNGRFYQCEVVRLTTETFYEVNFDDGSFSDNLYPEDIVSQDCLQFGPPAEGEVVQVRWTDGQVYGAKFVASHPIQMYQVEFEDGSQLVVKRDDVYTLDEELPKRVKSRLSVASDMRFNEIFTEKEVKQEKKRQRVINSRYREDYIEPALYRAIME
G9a block – G9a (human) methyltransferase inhibition; hit rate 8.8% among 350,000; Potency, µM (highest dose often 102 µM), for the others: top-dose activity, negative = inhibition, actives largely listed as inhibitors; AID 504332; Q96KQ7; G9a H3K9 monomethylation, AlphaScreen, 2 h; further: on the % scale 0 is the no-effect control and ±100 the full control effect; nearly all actives have a fitted effect of over 75% in size
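G9a (20 nM) preincubated 15 min RT with compounds, then 500 nM biotinylated H3K9 peptide and 20 uM SAM added; 2 h RT reaction. Monomethyl-H3K9 product detected by AlphaScreen with anti-H3K9me1 antibody, streptavidin donor and anti-rabbit IgG acceptor beads.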
The depositor's hits bear a star; ? = inconclusive; . = no result given; [ ] = another dose, or the depositor's remark. An excerpt weighted towards active compounds, which were near 12% of everything screened. The call rests on the fitted dose curve; in most records, active means well fitted curve in the direction sought with a large enough effect; inconclusive means small, poorly fitted or top-dose-only effect, or another doubt; inactive means no such curve, though single readings can be large; an effect the other way counts as inactive or inconclusive. Potency means the concentration at half of the fitted maximal effect.

SMILES | Sfp inh | HP1b binding inh | BAZ2B inh | PLK1 PBD inh | JMJD2A Tudor | G9a block
COc1cc(/C=N\NC(=O)CNC(=O)C(c2ccccc2)c2ccccc2)ccc1O | -0.5% | 0.2% | -23.7% | -5.7% | -17.9% | 6.6%
O=C(O)CN1CCN(Cc2ccc(F)cc2Cl)C1=O | 6.9% | 22.9% | -31.4% | -9.7% | -11.5% | 25.1µM*
CC(=O)NC(c1cc(Cl)c2ccccc2c1O)C(C)C (stereo unspecified) | . | 46.8% | -2.9% | . | -7.1% | -13.0%[0.501 µM]
C#CCOCCOCCOCCNc1nc(N2CCOCC2)nc(N2CCN(C(=O)[C@H](Cc3ccc(O)cc3)n3cc([C@@H](N)CC(C)C)nn3)CC2)n1 | 9.5% | 22.4% | -23.9% | 1.8% | -15.1% | ?
NC(=O)CC(NC(=O)c1ccccc1)c1ccc(N2CCCCCC2)c([N+](=O)[O-])c1 (stereo unspecified) | -7.6% | ? | ? | ? | 44.7µM* | 50.1µM*
COC(=O)C1=C(C(=O)OC)[C@@H]2N(Cc3ccccc3)c3ccccc3[C@@]23C[C@@H](C(=O)OC)N(S(=O)(=O)c2ccc([N+](=O)[O-])cc2)C3=N1 | -2.9% | . | . | . | . | .
CCOc1ccc(S(=O)(=O)N2CCN(Cc3ccccc3)CC2)cc1 | 14.0% | 33.3% | 14.1% | 7.0% | 2.0% | .
CC(C)(C)n1cnc2cc(NCc3cccs3)ccc21 | 11.8% | -5.3% | -36.0% | -4.5% | -30.3% | -1.7%[59 µM]
COc1ccc(/C(O)=C2/C(=O)C(=O)N(CC3CCCO3)C2c2cccc(OC)c2)cc1 (stereo unspecified) | -4.7% | 23.4% | -12.5% | -0.3% | -34.3% | -35.4%[59 µM]
COC(=O)[C@]1(C)N[C@H](CN(C)S(=O)(=O)c2ccc(C)cc2)[C@@H]2C(=O)N(C)C(=O)[C@@H]21 | . | 20.1% | . | -11.1% | 79.4µM* | .
N#CCSc1ccccc1NC(=O)CN1C(=O)C2CC=CCC2C1=O (stereo unspecified) | . | 9.6% | 10.9% | -5.7% | -15.7% | 44.7µM*
Cn1c(N2CCOCC2)nc2c1c(=O)n(Cc1ccc(Cl)c(Cl)c1)c(=O)n2C | -18.4% | 3.5% | -38.7% | -1.4% | -16.9% | -8.2%[12.7 µM]
O=C(Nc1ccc(Cl)cc1)Nc1ccc(Br)cn1 | 0.3% | 11.7% | 0.6% | 29.9µM* | ? | -10.5%
CCSc1ncc(Cl)c(C(=O)Nc2sc3c(c2C(=O)NCc2cccnc2)CCCC3)n1 | -14.4% | 9.8% | 5.2% | 2.8% | 100µM* | 25.9%[59 µM]
Cc1[nH]c2ccc(C(=O)OC(C)C(=O)NC3(C#N)CCCCC3)cc2c1C (stereo unspecified) | . | 4.0% | 50.1µM* | 0.4% | ? | 44.7µM*
O=[N+]([O-])c1ccc(-c2nc(Nc3ccc(O)cc3)c3ccccc3n2)cc1 | 8.7% | 19.0% | -4.2% | -2.4% | -11.6% | ?
Cc1cc(Br)ccc1NC(=O)CCS(=O)(=O)c1cccc2nsnc12 | . | 20.8% | -21.1% | . | -21.8% | ?
CN(C(=O)CSc1nc(-c2ccccc2)cn1N)C(c1ccccc1)c1ccccc1 | 8.2% | -25.7% | 44.7µM* | -7.9% | ? | 17.8µM*
CN1CCN(/N=C/c2nc(-c3ccccc3)n3ccccc23)CC1 | -9.7% | -5.4% | ? | -9.1% | ? | 14.1µM*
Cc1cc(Br)ccc1NC(=O)CN1C(=S)NC(C)(C)CC1C (stereo unspecified) | ? | -18.1% | -12.9% | -10.0% | 2.2% | 31.6µM*
C#CCn1c(=NC(=O)CN2C(=O)CCC2=O)sc2cccc(OC)c21 | 25.1% | 37.7% | 0.4% | 0.1% | 2.6% | 2.3%
O=C(O)CCc1ccc(-c2ccccc2)n1NC(=O)c1sc2ccccc2c1Cl | -3.4% | -21.4% | ? | -15.1% | 4.0%[57.1 µM] | 50.1µM*
CC(=O)N1CC23C=CC(CC2CC12CCCCCC2)O3 (stereo unspecified) | 18.9% | -19.9% | -24.6% | 8.44µM* | -15.8%[11.4 µM] | -0.5%[59 µM]
Cc1noc(NS(=O)(=O)c2ccc(NC(=O)/C=C/c3ccc(C(C)C)cc3)cc2)c1C | 11.9% | -1.9% | ? | ? | -35.2% | 44.7µM*
COc1ccc(Cc2nnc(NC(=O)C3CC(=O)N(c4ccc(OC)cc4)C3)s2)cc1 (stereo unspecified) | 10.6% | 4.2% | -11.5% | -6.9% | -9.2% | 2.5%
CCCC[N+](CC#Cc1ccccc1)(CCCC)CCCS(=O)(=O)[O-] | 17.8% | 17.2% | 8.8% | -11.9% | 1.4% | -37.7%
